Assay outcomes: PubChem, National Center for Advancing Translational Sciences (NCATS)
USP2a inh: qHTS Assay for Inhibitors of Ubiquitin-specific Protease USP2a Using CHOP2 as the Reporter. Ubiquitin carboxyl-terminal hydrolase 2 (Homo sapiens), O75604. USP2 core, Ub-CHOP2 coupled fluorogenic reporter, 485/531. Potency, µM (highest dose often 38.3 µM), usual class: inhibitors. hit rate 0.01% among 330,000. AID 463254, 2010
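Cell-free coupled assay: 10nM USP2 core preincubated 30min RT with compound in Tris-HCl pH 8.0/CaCl2/CHAPS buffer, then 25nM Ub-CHOP2 and 25nM reporter substrate; fluorescence (Ex 485/Em 531) read after 60min RT, normalized to NEM inhibition, concentration-response curves fitted.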
Coupling enz: qHTS Assay for Inhibitors of Fructose-1,6-bisphosphate Aldolase from Giardia Lamblia: Coupling assay counterscreen; activity change, negative = inhibition, % at 58.2 µM, hits read low; coupling enzyme system counterscreen, AmpLite Red fluorescence; hit rate 0.67% among 290,000; in the data active = activity change below about -30%
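First, compound is pin-transferred into glyceraldehyde-3-phosphate coupling-enzyme reagent at 57.5 uM final and held 10 min at RT. Next, substrate, coupling system and AmpLite Red are added. After 20 min RT, fluorescence (525/598 nm) is read.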
GALK inh: qHTS Assay for Inhibitors of Human Galactokinase (GALK) | P51570 | Purified GALK, Kinase-Glo residual ATP luminescence | Potency, µM (series often up to 57.5 µM), actives largely listed as inhibitors | hit rate 0.007% among 270,000
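Luminescence from leftover ATP (Ultra-Glo luciferase/luciferin) served as read-out after a 1 h room-temperature reaction of 5 nM GALK with 35 uM ATP and 100 uM galactose.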
USP1 inh: Inhibitors of USP1/UAF1: Primary Screen. Ubiquitin carboxyl-terminal hydrolase 1 (Homo sapiens), O94782. recombinant USP1/UAF1, Ub-Rhodamine cleavage fluorescence. Potency, µM (highest dose often 57.1 µM), actives largely listed as inhibitors. hit rate 0.23% among 390,000; also: nearly all actives have a fitted effect of over 60% in size
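USP1/UAF1 complex at 1 nM was preincubated with compound for 15 min at room temperature, then Ub-Rho substrate (150nM final) was added. Fluorescence (480/540 nm) was read kinetically, 6 reads every 60 seconds.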
PLK1 PBD inh: qHTS for Inhibitors of PLK1-PDB (polo-like kinase 1 - polo-box domain): Primary Screen | hit rate 2.8% among 360,000 | Plk1 PBD binding of FITC phosphopeptide, fluorescence polarization | Potency, µM, actives largely listed as inhibitors | AID 720504, 2013 | Serine/threonine-protein kinase PLK1 (Homo sapiens), P53350; also: series mostly up to about 57 µM; nearly all actives have a fitted effect of over 65% in size
VDR inh: Inhibitors of the vitamin D receptor (VDR): qHTS; Potency, µM, most hits filed as inhibitors; hit rate 0.93% among 400,000; VDR-SRC2-3 peptide fluorescence polarization, 2 h; AID 504847, 2011; Vitamin D3 receptor (Homo sapiens), P11473
Target sequence (P11473 whole entry, looked up): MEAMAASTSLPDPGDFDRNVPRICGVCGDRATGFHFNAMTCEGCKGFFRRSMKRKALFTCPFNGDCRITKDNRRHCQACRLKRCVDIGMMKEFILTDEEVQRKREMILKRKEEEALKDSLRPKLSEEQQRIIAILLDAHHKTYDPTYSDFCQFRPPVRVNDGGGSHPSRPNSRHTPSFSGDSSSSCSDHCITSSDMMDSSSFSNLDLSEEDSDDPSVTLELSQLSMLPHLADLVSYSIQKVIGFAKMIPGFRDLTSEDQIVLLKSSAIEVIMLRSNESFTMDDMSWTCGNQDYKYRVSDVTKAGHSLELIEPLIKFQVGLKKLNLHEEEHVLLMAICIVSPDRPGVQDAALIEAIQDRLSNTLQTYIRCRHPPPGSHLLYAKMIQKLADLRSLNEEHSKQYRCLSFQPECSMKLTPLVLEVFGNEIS
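VDR–SRC2-3 interaction, FP format. Cmpds 23 nl via pintool, brief spin, 2 h ambient incubation.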
Hits are given with their value. Shown are actives, neighbours in structure and some others; about 3.2% of the full set was active somewhere. Unless noted, calls follow the shape of the dose curve; as a rule, active = well fitted curve in the direction sought with a large enough effect; inconclusive = small, poorly fitted or top-dose-only effect, or another doubt; inactive = no such curve, though single readings can be large; an effect the other way counts as inactive or inconclusive.

`C=CCOc1ccc2c3c(c(=O)oc2c1)CCCC3` gave USP1 inh inactive, PLK1 PBD inh inactive and VDR inh inactive.
Screening Cc1c(Cc2ccc3c(c2)OCO3)sc(NC(=O)c2ccc3ccccc3c2)c1C(N)=O returned USP2a inh inactive, Coupling enz inactive, USP1 inh inactive, PLK1 PBD inh 13µM and VDR inh inactive.
`CC1CCCN(C(=O)NC(=O)c2ccc(Cl)cc2)C1` (stereo unspecified) gave USP2a inh inactive, GALK inh inactive, USP1 inh inactive, PLK1 PBD inh inactive and VDR inh inactive.
Screening Oc1ccc2ccccc2c1CN1CCOCC1 returned USP2a inh inactive, Coupling enz inactive, GALK inh inactive, USP1 inh inactive, PLK1 PBD inh 27µM and VDR inh inconclusive.
Cc1noc(C)c1S(=O)(=O)N1CCC(C(=O)NCCc2ccc(S(N)(=O)=O)cc2)CC1 was read as USP2a inh inactive, Coupling enz inactive, GALK inh inactive, USP1 inh inactive, PLK1 PBD inh inactive and VDR inh inactive.
O=C(CCSc1ccccc1)N1CCCC1 was read as USP2a inh inactive, Coupling enz inactive, GALK inh inactive, USP1 inh inactive, PLK1 PBD inh inactive and VDR inh inactive.
O=c1oc2ccccc2c(NC2CCCCC2)c1NS(=O)(=O)c1ccc(F)cc1 was read as USP2a inh inactive, GALK inh inactive, USP1 inh inactive, PLK1 PBD inh 3.4µM and VDR inh inconclusive.
For COc1ccc2cc(C(=O)C3CCCN(C(=O)c4cnn(C(C)C)c4)C3)ccc2c1 (stereo unspecified) the results were USP2a inh inactive, Coupling enz inactive, GALK inh inactive, USP1 inh inactive, PLK1 PBD inh 23.8µM and VDR inh inconclusive.
O=C(O)C[C@@H]1C(=O)O[C@@H]2C(COC(=O)c3cc(O)c(O)c(O)c3)O[C@@H](OC(=O)c3cc(O)c(O)c(O)c3)[C@@H](OC(=O)c3cc(O)c(O)c4c3[C@H]1[C@H](O)C(=O)O4)[C@H]2OC(=O)c1cc(O)c(O)c(O)c1 (stereo partly specified) was read as USP2a inh 0.89µM, Coupling enz inactive and GALK inh 14µM.
`CC(=O)Oc1cccc(/C=C2\C=C(c3ccc(C)cc3)OC2=O)c1` gave USP2a inh inactive, Coupling enz inactive, GALK inh inactive, USP1 inh inactive, PLK1 PBD inh 18.9µM and VDR inh inconclusive.
Screening O=C1CCCc2c1cc(C(=O)Nc1ccc(Br)cn1)c(=O)n2-c1ccccc1 returned USP2a inh inactive, Coupling enz -51, GALK inh inactive, USP1 inh inactive, PLK1 PBD inh inactive and VDR inh inconclusive.
COc1ccccc1-c1nccc(Nc2ccc(F)cc2)n1 was read as Coupling enz inactive and VDR inh 50µM.
Screening CCCCn1nc(-c2ccccc2)c2nc3ccccc3nc21 returned USP2a inh inactive, Coupling enz inactive and GALK inh inactive.
Screening COc1ccc(CN(C)Cc2nc(Cc3cccc(F)c3)no2)c2cccnc12 returned USP2a inh inactive, Coupling enz inactive, GALK inh inactive, USP1 inh inactive, PLK1 PBD inh inactive and VDR inh inactive.
For COc1ccc(N(CC(=O)Nc2ccc(F)c(F)c2)S(=O)(=O)c2c(C)n[nH]c2C)cc1 the results were USP2a inh inactive, GALK inh inactive, USP1 inh inactive, PLK1 PBD inh inactive and VDR inh inactive.
Screening CCOC(=O)C1(Cc2ccccc2)CCN(CC2CC=CCC2)CC1 (stereo unspecified) returned USP2a inh inactive, Coupling enz inactive, GALK inh inactive, USP1 inh inactive, PLK1 PBD inh inactive and VDR inh inactive.
Screening Cc1ccc(S(=O)(=O)N2CCCCC2)cc1NC(=O)CSc1ncn[nH]1 returned USP2a inh inactive, Coupling enz inactive, GALK inh inactive, USP1 inh inactive, PLK1 PBD inh inactive and VDR inh inactive.
`CC(C)CC(=O)c1c[nH]c(C(=O)NCc2cccnc2)c1` gave USP2a inh inactive, Coupling enz inactive, GALK inh inactive, USP1 inh inactive, PLK1 PBD inh inactive and VDR inh inactive.
CC(C)(C)N=Cc1c(O)ccc2oc3c(c12)CCCC3 was read as USP2a inh inactive, Coupling enz inactive, GALK inh inactive, USP1 inh inactive, PLK1 PBD inh inconclusive and VDR inh inactive.
`O=C1C(=O)c2ccccc2C(O)=C1CCCCl` gave USP2a inh inactive, Coupling enz -50, GALK inh inactive, USP1 inh 20µM, PLK1 PBD inh inactive and VDR inh inactive.
O=C(NCc1ccc(Cl)cc1)C(=O)NCC(c1cccs1)S(=O)(=O)c1ccc(Cl)cc1 (stereo unspecified) was read as USP1 inh inconclusive and VDR inh inactive.
CCOC(=O)c1cc(-c2ccc([N+](=O)[O-])cc2)nc2c1c(=O)[nH]c(=O)n2Cc1ccccc1 was read as USP2a inh inactive, Coupling enz inactive, GALK inh inactive, USP1 inh inactive, PLK1 PBD inh inactive and VDR inh inactive.
O=C1c2ccccc2C(=O)N1CN(C(=O)c1ccccc1)c1ccc(O)cc1 was read as USP2a inh inactive, Coupling enz inactive, GALK inh inactive, USP1 inh inactive, PLK1 PBD inh 21.2µM and VDR inh inactive.
For COc1cc2c(cc1OC)C(COc1ccccc1OC)N(C(C)=O)CC2 (stereo unspecified) the results were USP2a inh inactive, Coupling enz inactive, USP1 inh inactive, PLK1 PBD inh inactive and VDR inh inactive.
`C[C@@H]1CCCCO[C@@H](CN(C)CC2CCCCC2)[C@@H](C)CN([C@H](C)CO)C(=O)c2cc(NS(=O)(=O)c3ccc(Cl)cc3)ccc2O1` gave USP1 inh inconclusive and PLK1 PBD inh inactive.
Screening Cc1nn(CCC#N)c2nc(-c3ccccc3)cc(C(F)(F)F)c12 returned USP2a inh inactive, Coupling enz inactive, GALK inh inactive, USP1 inh inactive, PLK1 PBD inh inactive and VDR inh inactive.
For COc1cc(/C=N/NC(=O)CC#N)cc(Br)c1O the results were USP2a inh inactive, Coupling enz inactive, GALK inh inactive, USP1 inh inactive, PLK1 PBD inh 11µM and VDR inh inconclusive.
Screening CC1=CC(=O)C=C(C)C1=NOc1ccccc1[N+](=O)[O-] returned USP2a inh inactive, Coupling enz -37, USP1 inh inactive, PLK1 PBD inh inactive and VDR inh inactive.
Screening NC(=O)c1ccccc1NC(=O)CS(=O)(=O)Cc1ccccc1 returned USP2a inh inactive, Coupling enz inactive, GALK inh inactive, USP1 inh inactive, PLK1 PBD inh 24µM and VDR inh inactive.
For CCOC(=O)C1CCN(c2nc(N)c3c(N)nc(SCC(=O)O)cc3c2C#N)CC1 the results were USP2a inh inactive, Coupling enz -32, GALK inh inconclusive, USP1 inh inconclusive, PLK1 PBD inh 11µM and VDR inh inconclusive.
